Assay [1] is described as follows: TOX21_p53_BLA_p2_viability: Viability Assessment in the Tox21 HCT-116 p53 Agonism Beta-lactamase Assay, Phase 2 (AID 2283591).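 Note: compound exposure lasted 16 h at 37 °C; actives lower the ATP signal meaning cytotoxicity.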 The method, boiled down: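 HCT116 p53-bla cells, 4000/well, dosed after 5 h plating (217-fold dilution of DMSO stocks) and incubated 16 h at 37C. Viability taken as cellular ATP by CellTiter-Glo luminescence after 30 min RT; signal loss marks cytotoxicity.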

In assay [2] the target is Cellular tumor antigen p53 (Homo sapiens) (UniProt P04637). Nature of the assay: TOX21_p53_BLA_p2_ratio: Tox21 HCT-116 p53 Agonism Beta-lactamase Assay, Ratio, Phase 2 (AID 2283592). The method, boiled down:
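Ratio endpoint: beta-lactamase cleavage of CCF4-AM, blue (460 nm) over green (530 nm). HCT116 reporter line; 16 h treatment, 37C; substrate 2 h RT.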

The nature of assay [3]: TOX21_p53_BLA_p4_viability: Viability Assessment in the Tox21 HCT-116 p53 Agonism Beta-lactamase Assay, Phase 4 (AID 2283597).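 Note: hits lower the luminescence signal meaning cytotoxicity.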 In outline:
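Cytotoxicity was inferred from loss of CellTiter-Glo luminescence. HCT116 cells had been dosed with compounds after 5 h plating, incubated 16 h at 37C and 5% CO2, and exposed to the CCF4-AM substrate for 2 h.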

For assay [4], the target named is Cellular tumor antigen p53 (Homo sapiens) (UniProt P04637). Nature of the assay: TOX21_p53_BLA_p5_ratio: Tox21 HCT-116 p53 Agonism Beta-lactamase Assay, Ratio, Phase 5 (AID 2283599). The method, boiled down:
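HCT-116 p53-bla cells (4000/well) plated 5 h, dosed with compound (217-fold DMSO dilution) for 16 h at 37 C; CCF4-AM substrate 2 h at room temperature. Activity is the 460/530 nm emission ratio (405 nm excitation), fitted in gain-of-signal direction versus DMSO.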

The target is the same in assay [5]. Briefly: TOX21_p53_BLA_p4_ratio: Tox21 HCT-116 p53 Agonism Beta-lactamase Assay, Ratio, Phase 4 (AID 2283601). In outline:
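HCT-116 p53 beta-lactamase reporter cells (4000/well) preincubated 5 h, then compound (217-fold dilution of DMSO stock) for 16 h at 37C. CCF4-AM substrate added 2 h at room temperature; 460/530 nm emission ratio fitted upward versus DMSO.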

Assay [6] is described as follows: TOX21_p53_BLA_p5_viability: Viability Assessment in the Tox21 HCT-116 p53 Agonism Beta-lactamase Assay, Phase 5 (AID 2283600). The method, boiled down:
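Luciferase-coupled ATP quantitation of cells treated for 16 h (37C, 5% CO2) with test chemicals delivered in DMSO via a 217-fold dilution; 4000 cells/well; reagent incubated 30 min at room temperature before luminescence reading.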

Assay [7] concerns the target Thyroid hormone receptor alpha (Rattus norvegicus) + Thyroid hormone receptor beta (Rattus norvegicus) (UniProt P18113+P63059). Briefly: TOX21_TR_LUC_GH3_Antagonist_Followup: Tox21 GH3 Thyroid Hormone Receptor Antagonism Luciferase Follow-Up Assay (AID 2283942). The method, boiled down:
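Luminescence read-out (ONE-Glo, 30 min at room temperature) in GH3 reporter cells challenged with 1.0 nM T3 final. Compounds ran at 92 uM to 5nM over 15 concentrations for 24 h; DMSO served as negative control and baseline.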

The next assay concerns the target THRB (gene 7068) (UniProt P10828). Briefly: TOX21_TRB_BLA_Antagonist_Followup_ratio: Tox21 Thyroid Hormone Receptor beta Antagonism Beta-lactamase (BLA) Follow-Up Assay, Ratio (AID 2283958). The method, boiled down:
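Read-out: blue/green (460:530 nm) ratio of cleaved to uncleaved CCF4-AM after 2 h at room temperature, fitted against DMSO baseline. HEK293T UAS-bla cells carrying GAL4-human TRβ LBD were exposed 18 h, 37C/5% CO2.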

Assay [8] can be described thus: TOX21_TR_RXR_BLA_Antagonist_Followup_viability: Viability Assessment in the Tox21 Thyroid Hormone Receptor beta Retinoid X Receptor alpha (RXRa) Antagonism Beta-lactamase (BLA) Follow-Up Assay (AID 2283979). The method, boiled down: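 RXRa-bla HEK293T cells (2,500/well, phenol red-free DMEM, 2% charcoal-stripped FBS) were attached 5 h, then exposed to compounds at 11 concentrations in triplicate for 16 h at 37C. Viability measured by CellTiter-Glo ATP luminescence, bidirectional fitting versus DMSO.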

A short description of assay [9]: CCTE_Harrill_HTTr_Viability_MCF7: CCTE's 6-hour Cell Viability Assessment for the High-Throughput Transcriptomics (HTTr) Platform, in MCF-7 cells cultured in DMEM + 10% fetal bovine serum, Harrill Lab (AID 2284010; active = hit-call score of the fitted dose curve at least 0.9, where 1 is the maximum; inactive = score below 0.9). The method, boiled down:
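PI exclusion, high-content imaging; 8-pt dilution series, 6 h exposure; bidirectional fit vs DMSO (neg. ctrl/baseline); gain of signal = loss of membrane integrity.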

A short description of assay [10]: CCTE_Harrill_HTTr_Apoptosis_MCF7: CCTE's 6-hour Apoptosis Assessment for the High-Throughput Transcriptomics (HTTr) Platform, in MCF-7 cells cultured in DMEM + 10% fetal bovine serum, Harrill Lab (AID 2284011; active = hit-call score of the fitted dose curve at least 0.9, where 1 is the maximum; inactive = score below 0.9). The method, boiled down:
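MCF-7 cells in DMEM + 10% fetal bovine serum were exposed to chemicals for 6 hours over an eight-point dilution series. Caspase-3/7 activation was imaged by high content imaging with CellEvent Caspase 3/7 Green; bidirectional fitting used DMSO as baseline.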

The structures appear in SMILES notation. Records with an inconclusive call do not appear. Activity calls are given as the source filed them. Rule for the calls, unless noted: active = hit-call score of the fitted dose curve at least 0.9, where 1 is the maximum; inconclusive = response in the unintended direction; inactive = score below 0.9.

Cellular tumor antigen p53 (Homo sapiens), sequence (P04637 whole entry, looked up): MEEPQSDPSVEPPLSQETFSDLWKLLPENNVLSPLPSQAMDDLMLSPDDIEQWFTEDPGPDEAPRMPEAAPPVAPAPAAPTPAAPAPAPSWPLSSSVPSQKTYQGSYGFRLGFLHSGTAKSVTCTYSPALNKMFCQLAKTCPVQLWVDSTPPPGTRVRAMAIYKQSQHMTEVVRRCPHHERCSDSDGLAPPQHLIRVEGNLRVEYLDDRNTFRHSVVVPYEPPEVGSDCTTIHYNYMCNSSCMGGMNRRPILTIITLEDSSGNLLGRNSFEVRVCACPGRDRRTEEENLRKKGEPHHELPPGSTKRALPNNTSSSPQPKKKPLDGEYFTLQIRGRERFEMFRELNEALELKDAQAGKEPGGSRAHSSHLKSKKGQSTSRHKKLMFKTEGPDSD
THRB (gene 7068), sequence (P10828 whole entry, looked up, the tested form may be a part): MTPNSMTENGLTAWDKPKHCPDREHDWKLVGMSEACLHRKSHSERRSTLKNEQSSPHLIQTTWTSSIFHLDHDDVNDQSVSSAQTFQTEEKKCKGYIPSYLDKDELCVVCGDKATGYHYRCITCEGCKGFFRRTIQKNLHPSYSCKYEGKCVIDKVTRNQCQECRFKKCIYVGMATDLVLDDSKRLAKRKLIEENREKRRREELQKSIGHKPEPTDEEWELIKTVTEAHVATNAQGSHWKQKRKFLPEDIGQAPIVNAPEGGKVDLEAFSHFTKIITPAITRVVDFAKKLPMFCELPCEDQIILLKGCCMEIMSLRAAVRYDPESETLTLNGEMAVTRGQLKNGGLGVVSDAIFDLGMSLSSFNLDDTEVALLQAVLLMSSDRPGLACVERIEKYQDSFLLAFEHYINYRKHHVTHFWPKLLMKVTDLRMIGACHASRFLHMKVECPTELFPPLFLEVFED

As to `CCOC(=O)[C@H](CCc1ccccc1)N[C@H]1CCCN2CCC[C@@H](C(=O)O)N2C1=O`, the molecule was called inactive in assay [1], in assay [2], in assay [3], in assay [4] and in [5].
In the case of `CCNc1nc(NC(C)CC)nc(OC)n1` (stereo unspecified), the molecule was called inactive in assay [1], in assay [2], in assay [4] and in [5]. Further, the AC50 in [6] is 0.12 nM (active).
As for `COc1nc(N)nc2nc[nH]c12`, the molecule was classed as inactive in [1], in assay [2], in assay [3] and in assay [6].
`C=CC(=O)OCCCCCCCC`: the molecule was called inactive in assay [1], in assay [2], in assay [3] and in [6].
Consider `C=CCCCCCCCCCCCCCCCC`, for which the outcome in assay [1], in assay [2], in assay [3] and in [5] was inactive.
Regarding `CCC(C)(C)C`, the outcome in assay [1], in [2], in assay [3] and in [5] was inactive.
Regarding `Nc1ccn(C[C@@H](CO)OCP(=O)(O)O)c(=O)n1`, the result in [1], in assay [2], in [4] and in [6] was inactive.
In the case of `CN(C)CCc1c[nH]c2ccc(C[C@H]3COC(=O)N3)cc12`, the molecule was called inactive in assay [1], in assay [2], in assay [4], in [6] and in assay [5].
For `NS(=O)(=O)c1cc2c(cc1Cl)NC(CC1CCCC1)NS2(=O)=O` (stereo unspecified), the molecule was called inactive in assay [1], in assay [2], in [4] and in assay [6].
Consider `CC[C@H]1NC(=O)[C@@H](NC(=O)c2ncccc2O)[C@@H](C)OC(=O)[C@H](c2ccccc2)NC(=O)[C@@H]2CC(=O)CCN2C(=O)[C@H](Cc2ccccc2)N(C)C(=O)[C@@H]2CCCN2C1=O`, for which the result in assay [1], in assay [2], in assay [4] and in assay [6] was inactive.
Regarding `O=c1[nH]c(=O)c2ccccc2o1`, the outcome in assay [1], in assay [2] and in [4] was inactive.
For `CC1(C)S[C@@H]2[C@H](N=CN3CCCCCC3)C(=O)N2[C@H]1C(=O)O`, the call in [1], in assay [2], in assay [3], in assay [6] and in assay [5] was inactive.
For the molecule `N[C@H](C(=O)O)c1ccc(O)cc1`, the call in assay [1], in [2], in [4], in assay [6] and in assay [5] was inactive.
In the case of `C=CCCCCCCC=C`, the outcome in [1], in assay [2], in assay [3], in [6] and in [5] was inactive.
Consider `COc1ccc(N=[N+]([O-])c2ccc(OC)cc2)cc1`, for which the molecule was classed as inactive in [1], in [2] and in assay [4].
Regarding `CN1CCCN=C1COC(=O)C(O)(c1ccccc1)C1CCCCC1` (stereo unspecified), the molecule was called inactive in [1], in assay [2], in assay [3], in [4] and in assay [5].
Take `COc1ccc(/C=C/C(=O)Nc2ccccc2C(=O)O)cc1OC`: the call (in [1]; in assay [2]; in assay [3]; in [6]; with THRB (gene 7068); in assay [8]) was inactive. Moreover, the AC50 in [7] was 2.7 µM (active).
For `CC(=O)[C@H]1CC[C@H]2[C@@H]3C[C@H](C)C4=CC(=O)CC[C@]4(C)[C@H]3[C@@H](O)C[C@]12C`, the outcome in assay [1], in assay [2] and in assay [4] was inactive.
Consider `O=C(O)c1cccc(O)c1`, for which the call in assay [1], in [2], in [3], in assay [4] and in [5] was inactive.
As to `CN1c2cc(O)c(N=NC(N)=O)cc2CC1S(=O)(=O)O` (stereo unspecified), the result in assay [1], in assay [2] and in [4] was inactive.
For the molecule `CCOc1cc(OCC)c(C(=O)CCC(=O)O)cc1OCC`, the molecule was classed as inactive in [1], in [2], in assay [3], in assay [6] and in [5].
Turning to `CCCC(C)CC` (stereo unspecified), the outcome in assay [1], in assay [2], in [3] and in [6] was inactive.
Consider `C=C1c2c(Cl)ccc(O)c2C(O)=C2C(=O)[C@]3(O)C(O)=C(C(N)=O)C(=O)[C@@H](N(C)C)[C@@H]3[C@@H](O)[C@H]12`, for which the molecule was called inactive in assay [1], in [2], in assay [3] and in assay [6].
As to `CCC(=O)Nc1cccc(N)c1`, the molecule was classed as inactive in assay [1], in assay [2], in assay [3] and in [6].
As to `CCOC(=N)CC(=O)OCC`, the molecule was classed as inactive in assay [1], in assay [2], in assay [3], in assay [9] and in assay [10].
Take `CCNc1cc(O)ccc1C`: the result in assay [1], in assay [2], in assay [3], in assay [6] and in [5] was inactive.
Turning to `CC1=C2[C@@H]([C@H](C)CC[C@H]2/C=C(\C)C(=O)O)[C@H](O)C1`, the outcome in [1], in assay [2], in assay [3], in assay [4] and in assay [5] was inactive.
For `CC1(N)CCC(C(C)(C)N)CC1` (stereo unspecified), the molecule was called inactive in assay [1], in [2], in assay [4] and in assay [6].
With `CCCCCCN`, the molecule was classed as inactive in assay [1], in assay [2], in assay [4] and in assay [6].
As to `CC1(C)[C@@H]2CC[C@]3(C2)[C@@H]1C(=O)CCC3(C)C`, the molecule was called inactive in assay [1], in assay [2], in [3], in [6] and in [5].
For the molecule `CCCCCCCCCC(=O)N(C)C`, the call in assay [1], in assay [2], in assay [4] and in [6] was inactive.
As for `C[C@@H]1CC[C@H]2C(C)(C)[C@H]3C[C@@]12CC[C@@]3(C)O`, the molecule was classed as inactive in [1], in assay [2], in assay [3], in [6] and in assay [5].

As a reminder, the AC50 is the midpoint of the concentration-response curve, whichever way the signal moves.

For the origin of these results see PubChem BioAssay (EPA / NIEHS).
